Data as given in PubChem BioAssay (Tox21).
Results filed as inconclusive are left out. The source made the active and inactive calls. Unless noted, calls follow the shape of the dose curve; as a rule, active = well fitted curve in the direction sought with a large enough effect in the repeat runs; inconclusive = weak or mixed curves; inactive = no such curve, though single readings can be large; an effect the other way counts as inactive or inconclusive.

How the values were obtained:
[1] = qHTS assay to identify aromatase inhibitors - cell viability counter screen (AID 743084);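 also: cells stimulated with testosterone during compound exposure; nearly all actives have a fitted effect of over 55% in size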
[2] = molecular target: Aryl hydrocarbon receptor (Homo sapiens) (UniProt P35869); assay: qHTS assay to identify small molecule that activate the aryl hydrocarbon receptor (AhR) signaling pathway (AID 743085); also: nearly all actives have a fitted effect of over 15% in size; also: potency is read from the fitted curve at half-maximal effect;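 as to activation: HG2L7.5c1 human HepG2 liver cells with stably integrated DRE-driven firefly reporter; series mostly up to about 70 µM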
Aryl hydrocarbon receptor (Homo sapiens), sequence (P35869 whole entry, looked up): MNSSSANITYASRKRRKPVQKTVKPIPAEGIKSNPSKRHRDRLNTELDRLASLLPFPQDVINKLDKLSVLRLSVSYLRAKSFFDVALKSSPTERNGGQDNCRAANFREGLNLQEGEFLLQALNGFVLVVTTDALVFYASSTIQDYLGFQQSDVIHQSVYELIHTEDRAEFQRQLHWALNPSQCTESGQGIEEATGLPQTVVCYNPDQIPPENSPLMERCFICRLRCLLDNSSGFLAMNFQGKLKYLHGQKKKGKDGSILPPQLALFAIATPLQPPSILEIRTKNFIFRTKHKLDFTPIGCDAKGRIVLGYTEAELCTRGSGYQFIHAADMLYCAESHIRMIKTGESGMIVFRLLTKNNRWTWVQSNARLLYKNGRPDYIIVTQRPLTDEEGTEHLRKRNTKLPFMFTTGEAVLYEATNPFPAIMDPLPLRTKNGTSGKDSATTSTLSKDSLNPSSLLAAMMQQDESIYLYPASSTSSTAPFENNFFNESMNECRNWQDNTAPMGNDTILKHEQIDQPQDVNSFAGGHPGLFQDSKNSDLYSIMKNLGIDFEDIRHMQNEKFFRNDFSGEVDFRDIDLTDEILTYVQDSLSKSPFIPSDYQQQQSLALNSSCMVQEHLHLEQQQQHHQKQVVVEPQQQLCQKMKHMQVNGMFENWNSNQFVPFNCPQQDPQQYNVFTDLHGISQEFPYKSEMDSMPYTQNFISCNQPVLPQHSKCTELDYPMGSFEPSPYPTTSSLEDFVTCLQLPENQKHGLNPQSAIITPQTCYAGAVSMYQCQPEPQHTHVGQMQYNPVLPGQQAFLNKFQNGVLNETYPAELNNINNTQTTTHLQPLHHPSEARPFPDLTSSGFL
In short: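 Stably transfected human liver carcinoma cells (HG2L7.5c1; 20 DRE-firefly luciferase) were incubated 5 h, dosed, and kept 24 h at 37C. Agonism was scored from increased luciferase luminescence.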

[3] = qHTS assay to identify small molecule that activate the aryl hydrocarbon receptor (AhR) signaling pathway - cell viability counter screen (AID 743086);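 also: HepG2 liver cells carrying the AhR DRE luciferase reporter; series mostly up to about 70 µM; nearly all actives have a fitted effect of over 45% in size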
In short: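 HepG2-AhR-luc (HG2L7.5c1) cells, 4000/well, were preincubated 5 h at 37C, exposed to compound in qHTS format for 24 hr at 37C, then given CellTiter-Fluor for 30 min; viability was read as fluorescence in the reporter wells.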

[4] = molecular target: Peroxisome proliferator-activated receptor gamma (Homo sapiens) (UniProt P37231); assay: qHTS assay to identify small molecule agonists of the peroxisome proliferator-activated receptor gamma (PPARg) signaling pathway (AID 743094; active = well fitted activation curve with a large enough effect in the signal ratio in the repeat runs, not every such curve was filed as active; the % refers to the signal ratio)
Peroxisome proliferator-activated receptor gamma (Homo sapiens), sequence (P37231 whole entry, looked up): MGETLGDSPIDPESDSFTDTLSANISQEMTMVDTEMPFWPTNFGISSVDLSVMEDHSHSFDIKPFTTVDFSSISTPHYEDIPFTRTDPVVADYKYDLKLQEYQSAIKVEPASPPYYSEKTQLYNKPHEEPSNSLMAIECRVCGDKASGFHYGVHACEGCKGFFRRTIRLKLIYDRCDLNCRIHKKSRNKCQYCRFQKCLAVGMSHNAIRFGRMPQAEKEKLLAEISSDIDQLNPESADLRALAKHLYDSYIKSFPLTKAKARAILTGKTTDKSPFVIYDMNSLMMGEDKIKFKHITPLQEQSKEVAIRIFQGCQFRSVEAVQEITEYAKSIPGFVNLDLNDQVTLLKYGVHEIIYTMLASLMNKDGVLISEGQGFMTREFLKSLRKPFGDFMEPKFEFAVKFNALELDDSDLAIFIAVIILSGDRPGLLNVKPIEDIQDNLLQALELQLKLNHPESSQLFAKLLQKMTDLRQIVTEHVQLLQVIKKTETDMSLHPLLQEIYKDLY
In short: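 Cells from the PPARg UAS-bla HEK293H line are plated and incubated 5 h at 37C. Compounds in DMSO are pinned in and left 17 h at 37C. LiveBLAzer B/G substrate is then added for 1 h at room temperature before fluorescence is measured.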

[5] = qHTS assay to identify small molecule antagonists of the peroxisome proliferator-activated receptor gamma (PPARg) signaling pathway - cell viability counter screen (AID 743194); also: nearly all actives have a fitted effect of over 55% in size; also: potency is read from the fitted curve at half-maximal effect
In short: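 PPARg-UAS-bla HEK293H cells were plated, rested 5 h at 37 C, then treated with compounds plus rosiglitazone (50 nM final) for 17 h at 37 C; viability was then read by CellTiter-Glo luminescence after 30 min at room temperature.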

[6] = qHTS assay for small molecule agonists of the antioxidant response element (ARE) signaling pathway - cell viability counter screen (AID 743203; calls by dose curve; also: nearly all actives have a fitted effect of over 55% in size; also: potency is read from the fitted curve at half-maximal effect)
In short: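 Cytotoxicity was tested in parallel with the ARE reporter screen. ARE-bla HepG2 cells were exposed to compounds for 16 hrs, and viability was taken from CellTiter-Glo luminescence.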

[7] = qHTS assay for small molecule activators of the heat shock response signaling pathway - cell viability counter screen (AID 743209); also: nearly all actives have a fitted effect of over 50% in size
In short: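 Cytotoxicity counter screen run in parallel with the HSE beta-lactamase reporter, using the same wells. HeLa HSE-bla cells received compound for 5 h at 37 C; ATP-based CellTiter-Glo luminescence was measured after 30 min at room temperature.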

[8] = qHTS assay for small molecule agonists of the antioxidant response element (ARE) signaling pathway (AID 743202; active = well fitted activation curve with a large enough effect in the signal ratio in the repeat runs, not every such curve was filed as active; the % refers to the signal ratio; also: potency is read from the fitted curve at half-maximal effect)
In short: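 Following a 16 h, 37 C exposure of reporter HepG2 cells (ARE-driven beta-lactamase, 2,000 cells/well) to compounds, FRET substrate was applied for 2 h at room temperature and fluorescence intensity recorded.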

[9] = qHTS assay for small molecule activators of the heat shock response signaling pathway (AID 743210; active = well fitted activation curve with a large enough effect in the signal ratio in the repeat runs, with a control signal flat, not every such curve was filed as active; the % refers to the signal ratio; also: potency is read from the fitted curve at half-maximal effect; as to activation: series mostly up to about 63 µM)
In short: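 Heat shock element–beta-lactamase HeLa reporter cells; qHTS with compounds for 5 h at 37 C; detection by FRET substrate fluorescence after 2.5 h at RT.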

[10] = molecular target: Peroxisome proliferator-activated receptor gamma (Homo sapiens) (UniProt P37231); assay: qHTS assay to identify small molecule antagonists of the peroxisome proliferator-activated receptor gamma (PPARg) signaling pathway (AID 743191; calls by dose curve; also: series mostly up to about 63 µM; nearly all actives have a fitted effect of over 30% in size)
In short: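 GeneBLAzer PPARg UAS-bla HEK293H cells carrying a UAS-driven beta-lactamase reporter were plated at 3000 cells/well, preincubated 5 h at 37C, then given compound for 17 h at 37C; LiveBLAzer B/G FRET substrate was read after 1 h at room temperature.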

Measured: Potency

O=C1N(c2ccccc2)c2ccccc2C1(Cc1ccncc1)Cc1ccncc1
not listed: [8] | [9] | [10]
inactive: all other assays above

CN1C(=O)CC(c2ccccc2)C1=O (configuration not stated)
not listed: [10]
inactive: all other assays above

CC(=O)Nc1ccc(C)c(Cl)c1
not listed: [10]
inactive: all other assays above

CCCc1c2oc(C(=O)O)cc(=O)c2cc2c(=O)cc(C(=O)O)n(CC)c12
not listed: [6] | [9] | [10]
inactive: all other assays above

CN1CCN(C2=Nc3ccccc3Oc3ccc(Cl)cc32)CC1
not listed: [10]
inactive: all other assays above

C=C(C)C(=O)OCCOP(=O)(O)O
not listed: [7] | [9] | [10]
inactive: all other assays above

CCC(=O)Nc1ccc(O)cc1
not listed: [9] | [10]
inactive: all other assays above

Clc1cccc(-c2cc(Cl)cc(Cl)c2)c1
not listed: [9] | [10]
inactive: all other assays above

CCCCCCCOC(=O)CCC
not listed: [10]
inactive: all other assays above

CCOC(=O)NCCC[Si](OCC)(OCC)OCC
not listed: [10]
inactive: all other assays above

CCCCCCC
not listed: [9] | [10]
inactive: all other assays above

CCN[C@H]1CN(CCCOC)S(=O)(=O)c2sc(S(N)(=O)=O)cc21
not listed: [10]
inactive: all other assays above

OCCN(CCO)CCN(CCO)CCO
not listed: [7] | [8] | [10]
inactive: all other assays above

Cc1ccsc1C(=CCCN1CCC[C@@H](C(=O)O)C1)c1sccc1C
not listed: [8] | [9] | [10]
inactive: all other assays above

CC(=O)Oc1cc(C(C)C)c(OCCN(C)C)cc1C
not listed: [10]
inactive: all other assays above

CC(C)(C)c1ccc(OC(=O)c2ccccc2O)cc1
not listed: [10]
inactive: all other assays above

COc1ccccc1OCC(O)COC(N)=O (configuration not stated)
not listed: [10]
inactive: all other assays above

C[C@]12CCC(=O)C=C1CC[C@@H]1[C@@H]2CC[C@@]2(C)[C@H]1CC[C@]2(O)C(=O)CO
not listed: [6] | [10]
inactive: all other assays above

Cc1ccc(C=O)s1
not listed: [9] | [10]
inactive: all other assays above

Oc1ccccc1F
not listed: [10]
inactive: all other assays above

NC/C=C/C(=O)O
not listed: [9] | [10]
inactive: all other assays above

NCCC(O)(P(=O)(O)O)P(=O)(O)O
not listed: [6] | [10]
inactive: all other assays above

CC(C)CCCCCCc1ccc(OCCOCCO)cc1
not listed: [7] | [10]
inactive: all other assays above

Cc1cccc(C)c1NC(=O)CN1CCCCCC1
not listed: [6] | [9] | [10]
inactive: all other assays above

C1CSCCS1
not listed: [6] | [10]
inactive: all other assays above

CC(C)(C)C1CCCCC1=O (configuration not stated)
inactive: [1] | [2] | [3] | [5] | [8]

CC1=C2[C@H](/C=C(\C)C(=O)O)CC[C@@H](C)[C@H]2CC1
inactive: [1] | [2] | [3] | [5] | [6] | [7]

CN1[C@@H]2CC[C@H]1CC(OC(=O)c1c[nH]c3ccccc13)C2 (some centres not stated)
not listed: [3] | [7] | [9]
inactive: all other assays above

NS(=O)(=O)c1cc(-c2nn[nH]n2)c(NCc2cccs2)cc1Cl
active: [8] 10.6 µM
not listed: [4] | [6] | [10]
inactive: all other assays above

COc1nc(C)nc(NC(=O)NS(=O)(=O)c2ccccc2OCCCl)n1
not listed: [3] | [9]
inactive: all other assays above

COC(=O)C(C)O (configuration not stated)
not listed: [3] | [5] | [9]
inactive: all other assays above

CCC1(C)NC(=O)NC1=O (configuration not stated)
not listed: [3] | [9]
inactive: all other assays above

CCCCOc1cc(C(=O)NCCN(CC)CC)c2ccccc2n1
not listed: [3] | [5] | [8]
inactive: all other assays above

CCCCCOc1ccc(C2SC(=O)NC2=O)cc1OCC (configuration not stated)
active: [2] 29.8 µM
not listed: [4] | [10]
inactive: all other assays above

CCCCNC(=S)NCCCC
active: [9] 23.6 µM
not listed: [3] | [8]
inactive: all other assays above

O=c1oc2c(O)c(O)cc3c(=O)oc4c(O)c(O)cc1c4c23
inactive: [1] | [2] | [3] | [5] | [6] | [9]

Cc1c(-c2ccccc2)oc2c(C(=O)OCCN3CCCCC3)cccc2c1=O
not listed: [3]
inactive: all other assays above

O=C(O)c1ccccc1Nc1cc(Cl)ccc1C(=O)O
not listed: [4] | [9] | [10]
inactive: all other assays above

CCOc1ccc(OCC)c(Cl)c1
not listed: [3] | [5] | [9]
inactive: all other assays above

CC1=C(CC(=O)O)c2cc(F)ccc2/C1=C\c1ccc(S(C)(=O)=O)cc1
inactive: [1] | [2] | [3] | [5] | [6]

C=CCc1cc(OC)c(O)c(C(=O)NCCO)c1
not listed: [5] | [8] | [10]
inactive: all other assays above

O=C(O)CN(CCN(CC(=O)O)CC(=O)O)CCN(CC(=O)O)CC(=O)O
not listed: [4] | [8]
inactive: all other assays above

CO[Si](C)(C)OC
not listed: [3]
inactive: all other assays above

CN1CCN(C2=Nc3cc(F)ccc3Cc3ccccc32)CC1
not listed: [3] | [8]
inactive: all other assays above

CCCCCCCCCCCCOCCOS(=O)(=O)O
not listed: [4] | [8] | [10]
inactive: all other assays above

CCOC(=O)[C@H](CCc1ccccc1)N[C@@H](C)C(=O)N1Cc2cc(OC)c(OC)cc2C[C@H]1C(=O)O
active: [2] 9.44 µM
not listed: [4] | [8]
inactive: all other assays above

CC(=O)N[C@@H](CC(C)C)C(=O)O
not listed: [3]
inactive: all other assays above

CCCCc1ccc2nc(NC(=O)OC)[nH]c2c1
active: [2] 1.01 µM
inactive: [1] | [4] | [10] | [5] | [7]

CC1(O)CSC(C)(O)CS1 (configuration not stated)
not listed: [4] | [8] | [10]
inactive: all other assays above

O=C(CC(=O)C(F)(F)F)c1ccccc1
not listed: [4] | [9] | [10]
inactive: all other assays above

CCCCC(=O)O[C@]1(C(=O)CO)[C@H](C)C[C@H]2[C@@H]3CCC4=CC(=O)C=C[C@]4(C)[C@@]3(F)[C@@H](O)C[C@@]21C
not listed: [4] | [8] | [10]
inactive: all other assays above

Oc1ccccc1C=NCc1ccccc1
not listed: [3] | [6] | [9]
inactive: all other assays above

C1CCOC1
not listed: [4] | [7] | [10]
inactive: all other assays above

ClC(Cl)Cl
not listed: [4] | [10]
inactive: all other assays above

CC(C)C1=CC2=CC[C@@H]3[C@](C)(CCC[C@@]3(C)C(=O)O)[C@H]2CC1
inactive: [1] | [2] | [3] | [4] | [5] | [7]

CC(C)=CCCC(C)CCOC=O (configuration not stated)
inactive: [1] | [2] | [3]
active: [5] 43.6 µM | [6] 54.5 µM

COc1cc(C)ccc1C(C)C
not listed: [3] | [6]
inactive: all other assays above

CC1(C)O[C@@H]2C[C@H]3[C@@H]4CCC5=CC(=O)CC[C@]5(C)[C@@]4(F)[C@@H](O)C[C@]3(C)[C@]2(C(=O)CCl)O1
inactive: [1] | [2] | [4] | [10] | [5] | [6]

FC(F)(F)C(Cl)(Cl)Cl
not listed: [3]
inactive: all other assays above

C[C@]12C(=O)OC(=O)[C@H]1[C@H]1C=C[C@@H]2C1
not listed: [3] | [9]
inactive: all other assays above

C=O
not listed: [4] | [7] | [10]
inactive: all other assays above

NCCCN1CCN(CCCN)CC1
not listed: [4] | [10]
inactive: all other assays above

CCCCCCCCCCCCCCCCOP(=O)([O-])OCC[N+](C)(C)C
inactive: [1] | [2] | [3] | [4] | [8] | [6]

CS(=O)(=O)c1ccc([C@@H](O)[C@@H](CF)NC(=O)C(Cl)Cl)cc1
not listed: [2] | [6] | [7]
inactive: all other assays above

CCN(O)CC
not listed: [2] | [10]
inactive: all other assays above

C=CC(C)(O)CC/C=C(\C)CCC=C(C)C (configuration not stated)
inactive: [1] | [2] | [4] | [5] | [9]

OCCN1CCN(CCO)CC1
not listed: [3] | [7] | [10]
inactive: all other assays above

O=C1CCCc2ccccc21
not listed: [2] | [10]
inactive: all other assays above
